# Shown is part of a subset that was picked to be rich in the strongest signals.
# Experiments:
# Test in all cases: glycan array binding signal (z-score within array); higher = stronger binding
# Conditions in all cases: glycan notation: IUPAC condensed, linker removed
# [1] = target: Fuc(a1-2)Gal(b1-3)GlcNAc(b1-2)Man(a1-3)[Fuc(a1-2)Gal(b1-3)GlcNAc(b1-2)Man(a1-6)]Man(b1-4)GlcNAc(b1-4)[Fuc(a1-6)]GlcNAc
# In short: (§1)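 Glycan array data were curated from 3228 arrays in the Consortium for Functional Glycomics database and kept only where the protein sequence was available. Glycan names were converted to IUPAC-condensed notation, and columns mapping to the same glycan were averaged. The binding signal is a within-array Z-score, averaged across arrays of the same protein sequence at different concentrations or buffers and across linkers. Negative Z-scores can be read as non-binding.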
# [2] = target: Fuc(a1-2)Gal(b1-3)[Fuc(a1-4)]GlcNAc
# In short: as §1
# [3] = target: Fuc(a1-2)Gal(b1-3)[Fuc(a1-4)]GlcNAc(b1-2)Man(a1-3)[Fuc(a1-2)Gal(b1-3)[Fuc(a1-4)]GlcNAc(b1-2)Man(a1-3)]Man(b1-4)GlcNAc(b1-4)GlcNAc
# In short: as §1
# [4] = target: Fuc(a1-2)Gal(b1-3)[Fuc(a1-4)]GlcNAc(b1-2)Man(a1-3)[Fuc(a1-2)Gal(b1-3)[Fuc(a1-4)]GlcNAc(b1-2)Man(a1-6)]Man(b1-4)GlcNAc(b1-4)[Fuc(a1-6)]GlcNAc(b1-4)[Fuc(a1-6)]GlcNAc
# In short: as §1
# [5] = target: Fuc(a1-2)Gal(b1-4)GlcNAc(b1-2)Man(a1-3)[Fuc(a1-2)Gal(b1-4)GlcNAc(b1-2)Man(a1-6)]Man(b1-4)GlcNAc(b1-4)[Fuc(a1-6)]GlcNAc
# In short: as §1
# [6] = target: Fuc(a1-2)Gal(b1-4)GlcNAc(b1-3)Gal(b1-4)GlcNAc(b1-2)Man(a1-3)[Fuc(a1-2)Gal(b1-4)GlcNAc(b1-3)Gal(b1-4)GlcNAc(b1-2)Man(a1-6)]Man(b1-4)GlcNAc(b1-4)GlcNAc
# In short: as §1
# [7] = target: Fuc(a1-2)Gal(b1-4)[Fuc(a1-3)]GlcNAc
# In short: as §1
# [8] = target: Fuc(a1-2)Gal3S(b1-4)GlcNAc
# In short: as §1
# [9] = target: Fuc(a1-2)Gal6S(b1-3)GlcNAc6S
# In short: as §1
# [10] = target: Fuc(a1-2)Gal6S(b1-4)Glc6S
# In short: as §1
# [11] = target: Fuc(a1-2)[GalNAc(a1-3)]Gal(b1-3)GalNAc(a1-3)[Fuc(a1-2)]Gal(b1-4)GlcNAc
# In short: as §1
# [12] = target: Fuc(a1-2)[GalNAc(a1-3)]Gal(b1-3)GalNAc(b1-3)Gal(a1-4)Gal(b1-4)Glc
# In short: as §1
# [13] = target: Fuc(a1-3)[Gal(b1-4)]GlcNAc(b1-6)GalNAc
# In short: as §1
# [14] = target: Fuc(a1-3)[Gal(b1-4)]GlcNAc6S
# In short: as §1
# Gal(a1-2)Gal = target: Gal(a1-2)Gal
# In short: as §1
# [15] = target: Gal(a1-3)Gal(b1-3)GlcNAc(b1-2)Man(a1-3)[Gal(a1-3)Gal(b1-3)GlcNAc(b1-2)Man(a1-6)]Man(b1-4)GlcNAc(b1-4)GlcNAc
# In short: as §1
# [16] = target: Gal(a1-3)Gal(b1-3)GlcNAc(b1-6)GalNAc
# In short: as §1
# [17] = target: Gal(a1-3)Gal(b1-4)[Fuc(a1-3)]GlcNAc(b1-2)Man(a1-3)[Gal(a1-3)Gal(b1-4)[Fuc(a1-3)]GlcNAc(b1-2)Man(a1-6)]Man(b1-4)GlcNAc(b1-4)GlcNAc
# In short: as §1
# [18] = target: Gal(a1-4)Gal(b1-3)GlcNAc(b1-2)Man(a1-3)[Gal(a1-4)Gal(b1-3)GlcNAc(b1-2)Man(a1-6)]Man(b1-4)GlcNAc(b1-4)GlcNAc
# In short: as §1
# [19] = target: Gal(a1-4)Gal(b1-4)GlcNAc(b1-3)Gal(b1-4)Glc
# In short: as §1
# [20] = target: Gal(b1-3)[Fuc(a1-4)]GlcNAc(b1-2)Man(a1-3)[Gal(b1-3)[Fuc(a1-4)]GlcNAc(b1-2)Man(a1-6)]Man(b1-4)GlcNAc(b1-4)[Fuc(a1-6)]GlcNAc
# In short: as §1
# [21] = target: Gal(b1-3)[Neu5Ac(b2-6)]GalNAc
# In short: as §1
# [22] = target: Gal(b1-4)GlcNAc(b1-2)Man(a1-3)[Gal(b1-4)GlcNAc(b1-2)Man(a1-6)][GlcNAc(b1-4)]Man(b1-4)GlcNAc(b1-4)[Fuc(a1-6)]GlcNAc
# In short: as §1
# [23] = target: Gal(b1-4)GlcNAc(b1-2)[Gal(b1-4)GlcNAc(b1-6)]Man(a1-6)[Gal(b1-4)GlcNAc(b1-2)Man(a1-3)]Man(b1-4)GlcNAc(b1-4)GlcNAc
# In short: as §1
# [24] = target: Gal(b1-4)GlcNAc(b1-3)Gal(b1-3)GalNAc
# In short: as §1
# Gal3S(b1-4)Glc6S = target: Gal3S(b1-4)Glc6S
# In short: as §1
# Gal3S6S(b1-4)GlcNAc6S = target: Gal3S6S(b1-4)GlcNAc6S
# In short: as §1
# GalNAc(b1-4)Gal(b1-4)Glc = target: GalNAc(b1-4)Gal(b1-4)Glc
# In short: as §1
# [25] = target: GalNAc(b1-4)GlcNAc(b1-2)Man(a1-3)[GalNAc(b1-4)GlcNAc(b1-2)Man(a1-6)]Man(b1-4)GlcNAc(b1-4)GlcNAc
# In short: as §1
# [26] = target: Glc(a1-6)Glc(a1-6)Glc(a1-6)Glc
# In short: as §1
# [27] = target: GlcNAc(a1-4)Gal(b1-4)GlcNAc(b1-3)Gal(b1-4)[Fuc(a1-3)]GlcNAc(b1-3)Gal(b1-4)[Fuc(a1-3)]GlcNAc
# In short: as §1
# [28] = target: GlcNAc(b1-2)Gal(b1-3)GalNAc
# In short: as §1
# [29] = target: GlcNAc(b1-2)[GlcNAc(b1-4)]Man(a1-3)[GlcNAc(b1-4)][GlcNAc(b1-2)[GlcNAc(b1-6)]Man(a1-6)]Man(b1-4)GlcNAc(b1-4)GlcNAc
# In short: as §1
# [30] = target: GlcNAc(b1-3)Gal(b1-4)GlcNAc(b1-3)Gal(b1-4)GlcNAc(b1-3)Gal(b1-4)GlcNAc(b1-2)[GlcNAc(b1-3)Gal(b1-4)GlcNAc(b1-3)Gal(b1-4)GlcNAc(b1-3)Gal(b1-4)GlcNAc(b1-6)]Man(a1-6)[GlcNAc(b1-3)Gal(b1-4)GlcNAc(b1-3)Gal(b1-4)GlcNAc(b1-3)Gal(b1-4)GlcNAc(b1-2)Man(a1-3)]Man(b1-4)GlcNAc(b1-4)[Fuc(a1-6)]GlcNAc
# In short: as §1
# [31] = target: GlcNAc(b1-3)Gal(b1-4)GlcNAc(b1-3)Gal(b1-4)GlcNAc(b1-3)Gal(b1-4)GlcNAc(b1-3)Gal(b1-4)GlcNAc(b1-2)[GlcNAc(b1-3)Gal(b1-4)GlcNAc(b1-3)Gal(b1-4)GlcNAc(b1-3)Gal(b1-4)GlcNAc(b1-3)Gal(b1-4)GlcNAc(b1-6)]Man(a1-6)[GlcNAc(b1-3)Gal(b1-4)GlcNAc(b1-3)Gal(b1-4)GlcNAc(b1-3)Gal(b1-4)GlcNAc(b1-3)Gal(b1-4)GlcNAc(b1-2)Man(a1-3)]Man(b1-4)GlcNAc(b1-4)[Fuc(a1-6)]GlcNAc
# In short: as §1
# [32] = target: GlcNAc(b1-4)GlcNAc(b1-4)GlcNAc(b1-4)GlcNAc(b1-4)GlcNAc
# In short: as §1
# [33] = target: GlcNAc(b1-4)GlcNAc(b1-4)GlcNAc(b1-4)GlcNAc(b1-4)GlcNAc(b1-4)GlcNAc
# In short: as §1
# [34] = target: Neu5Ac(a2-3)Gal(b1-3)GlcNAc(b1-2)[Neu5Ac(a2-3)Gal(b1-3)GlcNAc(b1-4)]Man(a1-6)[Neu5Ac(a2-3)Gal(b1-3)GlcNAc(b1-2)Man(a1-3)]Man(b1-4)GlcNAc(b1-4)GlcNAc
# In short: as §1
# [35] = target: Neu5Ac(a2-3)Gal(b1-3)GlcNAc(b1-6)GalNAc
# In short: as §1
# [36] = target: Neu5Ac(a2-3)Gal(b1-4)GlcNAc(b1-2)Man(a1-3)[Neu5Ac(a2-6)Gal(b1-4)GlcNAc(b1-2)Man(a1-6)]Man(b1-4)GlcNAc(b1-4)GlcNAc
# In short: as §1
# [37] = target: Neu5Ac(a2-3)Gal(b1-4)[Fuc(a1-3)]GlcNAc(b1-6)[Gal(b1-3)]GalNAc
# In short: as §1
# [38] = target: Neu5Ac(a2-3)Gal6S(b1-4)GlcNAc
# In short: as §1
# [39] = target: Neu5Ac(a2-6)Gal(b1-4)GlcNAc(b1-2)Man(a1-3)[Neu5Ac(a2-6)Gal(b1-4)GlcNAc(b1-2)Man(a1-6)]Man(b1-4)GlcNAc(b1-4)GlcNAc
# In short: as §1
# [40] = target: Neu5Ac(a2-6)Gal(b1-4)GlcNAc(b1-2)Man(a1-3)[Neu5Ac(a2-6)Gal(b1-4)GlcNAc(b1-2)Man(a1-6)]Man(b1-4)GlcNAc(b1-4)[Fuc(a1-6)]GlcNAc
# In short: as §1
# [41] = target: Neu5Ac(a2-6)GalNAc(b1-4)GlcNAc6S
# In short: as §1
# [42] = target: Neu5Ac(a2-8)Neu5Ac(a2-3)Gal(b1-3)GalNAc(b1-4)[Neu5Ac(a2-3)]Gal(b1-4)Glc
# In short: as §1
# [43] = target: Neu5Ac(a2-8)Neu5Ac(a2-3)[GalNAc(b1-4)]Gal(b1-4)Glc
# In short: as §1
# [44] = target: Neu5Ac(a2-8)Neu5Ac(a2-8)Neu5Ac(a2-3)[Gal(b1-3)GalNAc(b1-4)]Gal(b1-4)Glc
# In short: as §1
# [45] = target: Neu5Ac(a2-8)Neu5Ac(a2-8)Neu5Ac(a2-8)Neu5Ac(a2-3)[GalNAc(b1-4)]Gal(b1-4)Glc
# In short: as §1
# [46] = target: Neu5Ac(a2-8)Neu5Gc(a2-3)Gal(b1-4)GlcNAc
# In short: as §1
binder,measurement,setting,value
OGAA (protein) MVQKESQATLEERESELSSNPAASAGASLEPPAAPAPGEDNPAGAGGAAVAGAAGGARRFLCGVVEGFYGRPWVMEQRKELFRRLQKWELNTYLYAPKDDYKHRMFWREMYSVEEAEQLMTLISAAREYEIEFIYAISPGLDITFSNPKEVSTLKRKLDQVSQFGCRSFALLFADIDHNMCAADKEVFSSFAHAQVSITNEIYQYLGEPETFLFCPTEYCGTFCYPNVSQSPYLRTVGEKLLPGIEVLWTGPKVVSKEIPVESIEEVSKIIKRAPVIWDNIHANDYDQKRLFLGPYKGRSTELIPRLKGVLTNPNCEFEANYVAIHTLATWYKSNMNGVRKDVVMTDSEDSTVSIQIKLENEGSDEDIETDVLYSPQMALKLALTEWLQEFGVPHQY,glycan array binding signal (z-score),[1],0.026
same,glycan array binding signal (z-score),[2],-0.076
same,glycan array binding signal (z-score),[3],0.285
same,glycan array binding signal (z-score),[4],0.251
same,glycan array binding signal (z-score),[5],0.206
same,glycan array binding signal (z-score),[6],0.006
same,glycan array binding signal (z-score),[7],-0.07
same,glycan array binding signal (z-score),[8],-0.06
same,glycan array binding signal (z-score),[9],1.74
same,glycan array binding signal (z-score),[10],0.205
same,glycan array binding signal (z-score),[11],22.9
same,glycan array binding signal (z-score),[12],8.04
same,glycan array binding signal (z-score),[13],0.242
same,glycan array binding signal (z-score),[14],-0.107
same,glycan array binding signal (z-score),Gal(a1-2)Gal,0.002
same,glycan array binding signal (z-score),[15],0.031
same,glycan array binding signal (z-score),[16],-0.107
same,glycan array binding signal (z-score),[17],0.644
same,glycan array binding signal (z-score),[18],-0.007
same,glycan array binding signal (z-score),[19],-0.098
same,glycan array binding signal (z-score),[20],0.357
same,glycan array binding signal (z-score),[21],-0.096
same,glycan array binding signal (z-score),[22],-0.009
same,glycan array binding signal (z-score),[23],-0.08
same,glycan array binding signal (z-score),[24],-0.11
same,glycan array binding signal (z-score),Gal3S(b1-4)Glc6S,-0.088
same,glycan array binding signal (z-score),Gal3S6S(b1-4)GlcNAc6S,-0.045
same,glycan array binding signal (z-score),GalNAc(b1-4)Gal(b1-4)Glc,-0.096
same,glycan array binding signal (z-score),[25],-0.075
same,glycan array binding signal (z-score),[26],-0.081
same,glycan array binding signal (z-score),[27],0.075
same,glycan array binding signal (z-score),[28],-0.094
same,glycan array binding signal (z-score),[29],-0.071
same,glycan array binding signal (z-score),[30],-0.048
same,glycan array binding signal (z-score),[31],-0.029
same,glycan array binding signal (z-score),[32],-0.126
same,glycan array binding signal (z-score),[33],-0.102
same,glycan array binding signal (z-score),[34],0.068
same,glycan array binding signal (z-score),[35],-0.047
same,glycan array binding signal (z-score),[36],-0.118
same,glycan array binding signal (z-score),[37],-0.025
same,glycan array binding signal (z-score),[38],-0.047
same,glycan array binding signal (z-score),[39],-0.079
same,glycan array binding signal (z-score),[40],-0.088
same,glycan array binding signal (z-score),[41],-0.012
same,glycan array binding signal (z-score),[42],-0.107
same,glycan array binding signal (z-score),[43],-0.086
same,glycan array binding signal (z-score),[44],-0.094
same,glycan array binding signal (z-score),[45],-0.107
same,glycan array binding signal (z-score),[46],-0.042

# From the supplement of paper PMC8728848
